Among the data in PubChem BioAssay (Tox21) are Potency values, retold here.

A short description of experiment [1]: qHTS assay to identify small molecule antagonists of the thyroid receptor (TR) signaling pathway - cell viability counter screen (AID 743064). Further: nearly all actives have a fitted effect of over 50% in size. Further: potency means the concentration at half of the fitted maximal effect. An outline of the steps: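 Viability of T3-stimulated (1 nM final) GH3.TRE-Luc cells is measured by CellTiter-Fluor fluorescence after 23.5 h compound exposure at 37 °C plus 30 min reagent incubation.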
A short description of experiment [2]: qHTS assay to identify small molecule antagonists of the thyroid receptor (TR) signaling pathway (AID 743065). Further: nearly all actives have a fitted effect of over 55% in size. Further: potency means the concentration at half of the fitted maximal effect. The method, boiled down: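 Antagonism measured as loss of luciferase signal in GH3 cells stably carrying a TRE-luciferase reporter, co-treated with compound and T3 (1 nM final) for 23.5 h at 37 C. Viability was read in the same well by CellTiter-Fluor.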
Background: Quantitative high-throughput screening tests each substance at several concentrations.

Experiment [3] relates to thyroid hormone receptor (rat, GH3 cells). Briefly: qHTS assay to identify small molecule agonists of the thyroid receptor (TR) signaling pathway (AID 743066; calls by dose curve).
Experiment [4] has as its target Estrogen receptor (Homo sapiens) (UniProt P03372). The experiment is described as follows: qHTS assay to identify small molecule antagonists of the estrogen receptor alpha (ER-alpha) signaling pathway (AID 743069; active means well fitted curve in the direction sought with a large enough effect in the signal ratio in the repeat runs, not every such curve was filed as active; the % refers to the signal ratio). The method, boiled down: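 Antagonist mode: compounds in DMSO were co-added with 17beta-estradiol to ER-alpha-bla HEK293 cells (2% charcoal-stripped serum) and left 18 h at 37C. Reporter inhibition was measured as FRET fluorescence after 2 h LiveBLAzer substrate at room temperature.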

Experiment [5] in a line: qHTS assay to identify small molecule antagonists of the estrogen receptor alpha (ER-alpha) signaling pathway - cell viability counter screen (AID 743074; calls by dose curve;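 further: HEK293 cells carrying ER-alpha-UAS-bla reporter stimulated with 17beta-estradiol; nearly all actives have a fitted effect of over 45% in size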).
Experiment [6] addresses Estrogen receptor (Homo sapiens) (UniProt P03372). Briefly: qHTS assay to identify small molecule agonists of the estrogen receptor alpha (ER-alpha) signaling pathway (AID 743075; calls by dose curve;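 further: HEK293 GripTite cells with ER-alpha and UAS-driven beta-lactamase reporter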).
The target is the same in experiment [7]. The experiment is described as follows: qHTS assay to identify small molecule agonists of the estrogen receptor alpha (ER-alpha) signaling pathway using the BG1 cell line (AID 743079). Further: nearly all actives have a fitted effect of over 20% in size.
The nature of experiment [8]: qHTS assay to identify small molecule antagonists of the estrogen receptor alpha (ER-alpha) signaling pathway using the BG1 cell line - cell viability counter screen (AID 743081).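 Further: compound given together with 17beta-estradiol as the ER stimulus; series mostly up to about 70 µM; nearly all actives have a fitted effect of over 45% in size.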
Another experiment has as its target Aromatase (Homo sapiens) (UniProt P11511). The experiment is described as follows: qHTS assay to identify aromatase inhibitors (AID 743083). Further: nearly all actives have a fitted effect of over 55% in size. Further: potency means the concentration at half of the fitted maximal effect.
Experiment [9] in a line: qHTS assay to identify small molecule antagonists of the estrogen receptor alpha (ER-alpha) signaling pathway using the BG1 cell line (AID 743080; calls by dose curve;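 further: BG1 cells stimulated with 17beta-estradiol alongside compound; series mostly up to about 70 µM; nearly all actives have a fitted effect of over 25% in size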). An outline of the steps: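 BG1-Luc-4E2 cells (endogenous full-length ER-alpha, 4xERE luciferase) hormone-starved 5 days in charcoal-stripped FBS, plated 4,000/well for 24 h, then compound plus 17beta-estradiol for 21.5 h at 37 C; ONE-Glo luminescence read.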

Records with an inconclusive call do not appear. Calls of active or inactive are those of the source. Unless noted, the call rests on the fitted dose curve; in most records, active means well fitted curve in the direction sought with a large enough effect in the repeat runs; inconclusive means weak or mixed curves; inactive means no such curve, though single readings can be large; an effect the other way counts as inactive or inconclusive.

Sequence of Estrogen receptor (Homo sapiens) (P03372 whole entry, looked up): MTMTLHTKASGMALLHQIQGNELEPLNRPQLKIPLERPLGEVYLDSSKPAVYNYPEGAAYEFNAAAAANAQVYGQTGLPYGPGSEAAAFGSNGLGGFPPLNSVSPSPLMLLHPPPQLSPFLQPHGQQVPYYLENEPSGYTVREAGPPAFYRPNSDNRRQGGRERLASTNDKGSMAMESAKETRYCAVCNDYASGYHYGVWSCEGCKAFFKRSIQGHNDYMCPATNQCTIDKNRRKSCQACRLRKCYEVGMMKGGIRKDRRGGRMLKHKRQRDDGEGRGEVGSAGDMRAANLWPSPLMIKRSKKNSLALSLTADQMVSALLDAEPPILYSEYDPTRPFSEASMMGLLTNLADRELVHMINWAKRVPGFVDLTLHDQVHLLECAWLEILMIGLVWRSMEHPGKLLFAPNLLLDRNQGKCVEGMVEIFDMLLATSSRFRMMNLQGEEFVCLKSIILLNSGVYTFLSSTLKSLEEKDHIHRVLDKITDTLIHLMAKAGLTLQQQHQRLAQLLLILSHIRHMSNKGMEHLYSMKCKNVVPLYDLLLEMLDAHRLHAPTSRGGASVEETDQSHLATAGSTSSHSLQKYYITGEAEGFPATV
Sequence of Aromatase (Homo sapiens) (P11511 whole entry, looked up): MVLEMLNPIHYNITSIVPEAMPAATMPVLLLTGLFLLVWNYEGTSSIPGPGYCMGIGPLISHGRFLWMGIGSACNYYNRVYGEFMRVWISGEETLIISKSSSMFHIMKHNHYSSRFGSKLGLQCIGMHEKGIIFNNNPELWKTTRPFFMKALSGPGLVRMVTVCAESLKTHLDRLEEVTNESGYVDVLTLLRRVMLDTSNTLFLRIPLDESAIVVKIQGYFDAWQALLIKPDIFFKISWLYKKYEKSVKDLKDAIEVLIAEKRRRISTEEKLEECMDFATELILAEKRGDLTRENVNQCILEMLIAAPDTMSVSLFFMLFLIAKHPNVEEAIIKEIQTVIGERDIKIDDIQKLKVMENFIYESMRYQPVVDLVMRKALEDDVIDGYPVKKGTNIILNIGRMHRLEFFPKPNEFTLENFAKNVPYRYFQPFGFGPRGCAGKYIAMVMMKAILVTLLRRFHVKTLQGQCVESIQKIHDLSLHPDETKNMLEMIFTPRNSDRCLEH

As for `CCN(CC)CCNC(=O)c1cc(Cl)c(N)cc1OC`, the Potency entry in [1], in experiment [2], in [3], in experiment [4], in experiment [5] and in experiment [6] was “inactive” throughout. The Potency entry (in [7]; in experiment [8]; with Aromatase (Homo sapiens)) was “inactive” in each case.
In the case of `CC(C)CC(O)CC(C)C`, the Potency result in experiment [1], in experiment [2], in experiment [3], in [4], in experiment [5] and in experiment [6] was “inactive” throughout. Moreover, the Potency result (in experiment [7]; in experiment [9]; in experiment [8]; in the experiment with Aromatase (Homo sapiens)) was “inactive” throughout.
As to `O=C(NC(Cc1cc(=O)[nH]c2ccccc12)C(=O)O)c1ccc(Cl)cc1` (stereo not drawn), the Potency entry in experiment [1], in [2], in experiment [3], in experiment [4], in [5] and in experiment [6] was “inactive” in each case. Further, the Potency result (in [7]; in [8]; with Aromatase (Homo sapiens)) was “inactive” each time.
`O=C(O)c1cccc(C[C@@H]2COc3ccc(OCc4nc5cc(F)ccc5s4)cc3[C@@H]2O)c1`: the Potency result in [1], in experiment [2], in experiment [3], in experiment [4], in [5] and in experiment [6] was “inactive” throughout. Further, the Potency result (in [7]; in experiment [9]; in experiment [8]; with Aromatase (Homo sapiens)) was “inactive” in each case.
For `CC(C)COC(=O)COc1cc(Cl)c(Cl)cc1Cl`, the Potency result in [1], in experiment [2], in [3], in [4], in [5] and in experiment [6] was “inactive” each time. The Potency entry (in experiment [7]; in experiment [9]; in experiment [8]; with Aromatase (Homo sapiens)) was “inactive” throughout.
Regarding `Nc1c(Cl)cc(Cl)cc1[N+](=O)[O-]`, the Potency result in experiment [1], in experiment [2], in experiment [3], in experiment [4], in experiment [5] and in [6] was “inactive” throughout. Also, the Potency result in experiment [7], in experiment [9] and in experiment [8] was “inactive” in each case.
With `Nc1ccc(NC(=O)c2ccc(N)cc2)cc1`, the Potency result in experiment [1], in experiment [2], in [3], in experiment [4], in [5] and in experiment [6] was “inactive” throughout. For the same compound, the Potency entry in [7], in experiment [9] and in experiment [8] was “inactive” in each case.
On to `Nc1ccc(N=Nc2ccc(N)cc2)cc1`, for which, in experiment [1], the Potency is 24.3 µM (active). For the same compound, the Potency entry in experiment [2], in experiment [3], in experiment [4], in experiment [5], in experiment [6] and in [7] was “inactive” throughout. The Potency entry with Aromatase (Homo sapiens) was “inactive”.
Consider `O=C(/C=C/c1ccc([N+](=O)[O-])cc1)c1ccccc1`, for which the Potency result in [1], in [3], in [4], in [5], in experiment [7] and in experiment [8] was “inactive” throughout. Moreover, the Potency result in the experiment with Aromatase (Homo sapiens) is “inactive”. Also, the Potency in experiment [2] is 61.3 µM (active).
Take `COC(OC)OC`: the Potency result in experiment [1], in [2], in experiment [3], in [4], in [6] and in experiment [7] was “inactive” each time. For the same compound, the Potency result (in [9]; in experiment [8]; with Aromatase (Homo sapiens)) was “inactive” each time.
Turning to `c1ccc(CCCc2ccncc2)cc1`, the Potency entry in [1], in experiment [2], in experiment [3], in experiment [4], in [5] and in experiment [6] was “inactive” in each case. Moreover, the Potency result in experiment [7], in experiment [9] and in experiment [8] was “inactive” each time. In addition, the Potency in the experiment with Aromatase (Homo sapiens) was 30.6 µM (active).
For the compound `COc1ccc2nc(S(=O)Cc3ncc(C)c(OC)c3C)[nH]c2c1` (stereo not drawn), the Potency entry in experiment [1], in experiment [2], in experiment [3], in [4], in experiment [5] and in experiment [6] was “inactive” each time. Further, the Potency entry (in [7]; in experiment [9]; in experiment [8]; in the experiment with Aromatase (Homo sapiens)) was “inactive” in each case.
Consider `CCOCCC(=O)OCC`, for which the Potency entry in experiment [1], in experiment [2], in [3], in experiment [4], in experiment [5] and in experiment [6] was “inactive” in each case. For the same compound, the Potency entry (in [7]; in experiment [9]; in experiment [8]; with Aromatase (Homo sapiens)) was “inactive” in each case.
As for `Cc1ccc(S(=O)(=O)NC(=O)NC2CCCCC2)cc1`, the Potency entry in experiment [1], in [2], in [3], in experiment [4], in experiment [5] and in experiment [6] was “inactive” in each case. The Potency result (in experiment [7]; in experiment [8]; with Aromatase (Homo sapiens)) was “inactive” throughout.
For the compound `COc1ccc(-c2cc(C(F)F)nn2-c2ccc(S(N)(=O)=O)cc2)cc1F`, the Potency entry in experiment [1], in experiment [2], in [3], in experiment [5], in experiment [6] and in experiment [7] was “inactive” throughout. Besides, the Potency result (in [9]; in experiment [8]; in the experiment with Aromatase (Homo sapiens)) was “inactive” each time.
For the compound `CCC1CCC(CCC(=O)O)C1` (stereo not drawn), the Potency entry (in experiment [1]; in experiment [2]; in experiment [3]; in experiment [5]; in experiment [8]; in the experiment with Aromatase (Homo sapiens)) was “inactive” in each case.
As for `CN(C)CC/C=C1\c2ccccc2Sc2ccc(Cl)cc21`, the Potency in experiment [1] and in experiment [2] was 11.9 µM (active) each time. The Potency entry in experiment [3], in [5], in experiment [6], in experiment [7], in [9] and in experiment [8] was “inactive” throughout.
In the case of `O=C(C(=O)c1ccco1)c1ccco1`, the Potency result in [1], in [2], in experiment [3], in experiment [5], in experiment [6] and in experiment [7] was “inactive” each time. The Potency result (in experiment [9]; in experiment [8]; with Aromatase (Homo sapiens)) was “inactive” in each case.
As to `CCN(CC)C(=O)/C(C#N)=C/c1cc(O)c(O)c([N+](=O)[O-])c1`, the Potency entry in experiment [1], in [2], in [3], in experiment [5], in experiment [6] and in experiment [7] was “inactive” throughout. For the same compound, the Potency result (in experiment [9]; in [8]; in the experiment with Aromatase (Homo sapiens)) was “inactive” each time.
`C/C(C=O)=C\c1ccccc1`: the Potency entry in [1], in experiment [2], in experiment [3], in experiment [5], in experiment [6] and in [7] was “inactive” in each case. For the same compound, the Potency result (in experiment [8]; in the experiment with Aromatase (Homo sapiens)) was “inactive” in each case.
With `COC(CC(C)CCCC(C)(C)O)OC` (stereo not drawn), the Potency entry (in [1]; in experiment [2]; in [3]; in experiment [5]; in experiment [8]; in the experiment with Aromatase (Homo sapiens)) was “inactive” in each case.
With `Cc1ccc(Cl)cc1N`, the Potency result (in experiment [1]; in experiment [2]; in experiment [3]; in experiment [5]; in experiment [8]; with Aromatase (Homo sapiens)) was “inactive” in each case.
`CNC1CCCN(c2c(F)cc3c(=O)c(C(=O)O)cn(C4CC4)c3c2OC)C1` (stereo not drawn): the Potency entry in [1], in experiment [2], in experiment [3], in [5], in [6] and in experiment [7] was “inactive” throughout. Also, the Potency entry (in [9]; in experiment [8]; in the experiment with Aromatase (Homo sapiens)) was “inactive” in each case.
As for `Cc1ccccc1S(N)(=O)=O`, the Potency entry in experiment [1], in experiment [2], in experiment [3], in experiment [5] and in [8] was “inactive” each time.
For `CCC(C)(C)C(=O)O`, the Potency entry in experiment [1], in [2], in experiment [3], in experiment [5], in [6] and in experiment [8] was “inactive” throughout. Moreover, the Potency result in the experiment with Aromatase (Homo sapiens) is “inactive”.
On to `CC(=O)OCC1=C(C(=O)O)N2C(=O)[C@@H](NC(=O)CSc3ccncc3)[C@H]2SC1`, for which the Potency result (in experiment [1]; in [2]; in experiment [3]; in experiment [5]; in experiment [8]; in the experiment with Aromatase (Homo sapiens)) was “inactive” in each case.
